Measured values as given in PubChem BioAssay.
Activity calls are given as the source filed them. Unless noted, the rule behind the calls is not given here.

Key:
[1] = tested on: XIP peptide (Xip251-270) binding; experiment: XIP fragment 251-270 binding compounds – biochemical, small-molecule microarray, fluorescence 635/667 nm, 0.1 µg/mL protein, primary screen (AID 1182); conditions: fluorescent protein binding, 635 nm, higher = more signal, called active from +8 up or from −8 down
[2] = tested on: XIP peptide (Xip251-270); experiment: compounds binding XIP fragment 251-270 – biochemical, small-molecule microarray, fluorescence 635/667 nm, 0.5 µg/mL protein, primary screen (AID 1183); conditions: fluorescence 635 nm, higher = more signal
[3] = blood-stage malaria parasite viability loss – strain 3D7, DAPI fluorescence, 100 nL, primary screen (AID 1184);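 note: parasites grown inside human red blood cells in medium with human serum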; conditions: P. falciparum 3D7 growth, 3 d, higher = more signal
[4] = target: Homeobox protein Hox-A13 (Mus musculus) (UniProt Q62424); experiment: disruptors of Hoxa13 oligonucleotide interaction – biochemical, fluorescence polarization, labeled oligonucleotide, primary screen (AID 1185); conditions: Hoxa13:DNA binding, 15 min, higher = more signal, called active from +8 up or from −8 down
Homeobox protein Hox-A13 (Mus musculus), sequence (Q62424 whole entry, looked up): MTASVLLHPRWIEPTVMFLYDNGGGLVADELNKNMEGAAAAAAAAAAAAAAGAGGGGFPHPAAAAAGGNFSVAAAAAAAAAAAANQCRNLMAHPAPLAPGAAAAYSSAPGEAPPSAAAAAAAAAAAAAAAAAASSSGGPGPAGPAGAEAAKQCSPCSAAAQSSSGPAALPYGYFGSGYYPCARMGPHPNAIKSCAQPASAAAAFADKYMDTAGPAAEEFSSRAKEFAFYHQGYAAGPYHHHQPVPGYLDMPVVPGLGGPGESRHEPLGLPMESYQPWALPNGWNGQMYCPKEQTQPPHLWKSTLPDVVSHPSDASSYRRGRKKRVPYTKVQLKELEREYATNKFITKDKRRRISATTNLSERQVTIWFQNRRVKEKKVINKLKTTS

[5] = blockers of DNA damage checkpoint Chk1 activation – imaging, HeLa, hydroxyurea, phospho-Chk1 antibody, percent positive cells, primary screen (AID 1186); conditions: hydroxyurea-induced phospho-Chk1 immunofluorescence imaging, higher = more signal
[6] = blockers of DNA damage checkpoint Chk1 activation – imaging, HeLa, hydroxyurea, phospho-Chk1 nuclear intensity, primary screen (AID 1187); conditions: hydroxyurea-induced phospho-Chk1 immunofluorescence imaging, higher = more signal

Compound	composite z-score [1]	composite z-score [2]	z-score [3]	z-score [4]	z-score [5]	z-score [6]
CCOC(=O)C1=C[C@@H](C(C)(C)C)N(S(=O)(=O)c2ccc(C)cc2)[C@H]1c1ccc(OC)cc1	0.58 (inactive)	0.582	-1.88	-0.488 (inactive)	0.15 (inactive)	0.503 (inactive)
COC(=O)[C@@]1(Cc2ccc(F)cc2)[C@H]2c3cc(C(=O)N(C)C)n(CCF)c3C[C@H]2CN1C(=O)c1ccccc1	0.588 (inactive)	0.779	-0.552	-5.09 (inactive)	-0.847 (inactive)	-0.595 (inactive)
COC(=O)c1c2oc(c1C(=O)OC)C(=O)N[C@H](Cc1ccccc1)Cn1cc(nn1)C1(CCCCC1)NC(=O)N[C@H](CO)CC2	0.772 (inactive)	-0.652	0.764	-3.34 (inactive)	-0.0529 (inactive)	-0.669 (inactive)
C=CCNC(=O)[C@@H]1[C@H]2C(=O)O[C@H](c3ccccc3)[C@H](c3ccccc3)N2[C@H](c2ccc(OCCO)cc2)[C@@]12C(=O)Nc1ccc(C#CCNC(N)=O)cc12	2.5 (inactive)	0.561	0.175	-3.63 (inactive)	0.286 (inactive)	0.0132 (inactive)
O=C(NC1CC1)[C@@H]1c2ccccc2C(=O)N(C2CCCCC2)[C@H]1c1ccc(CO)cc1	0.969 (inactive)	0.647	-1.1	-3.16 (inactive)	-0.312 (inactive)	-0.617 (inactive)
COCCOC(=O)N1C(=O)[C@@]2(c3cc(C#CCNC(N)=O)ccc31)[C@H](C(=O)Nc1nc3ccccc3s1)[C@H]1C(=O)O[C@H](c3ccccc3)[C@H](c3ccccc3)N1[C@@H]2c1ccc(O)cc1	-0.0637 (inactive)	0.321	0.106	-0.879 (inactive)	-0.0038 (inactive)	-0.0749 (inactive)
[N-]=[N+]=NCc1ccccc1[C@H]1OC(c2ccc(OCCCO)cc2)=N[C@@]1(Cc1ccccc1N=[N+]=[N-])C(=O)N1CCOCC1	-0.185 (inactive)	0.604	-2.27	-1.45 (inactive)	-0.332 (inactive)	0.0967 (inactive)
C[C@@]1([C@@H](NS(=O)(=O)c2cccc3cccnc23)c2ccc(-c3ccccc3)cc2)C[C@H]1C1CCCCC1	0.648 (inactive)	-0.209	-0.748	2.32 (inactive)	1.42 (inactive)	0.534 (inactive)
CCOC(=O)C1=CC[C@@H](c2ccccc2)N(S(=O)(=O)c2ccc(C)cc2)[C@@H]1C#N	0.216 (inactive)	0.423	-0.465	-4.26 (inactive)	-1.95 (inactive)	-2.5 (inactive)
COCCOC(=O)N1C(=O)[C@@]2(c3cc(C#CCC(C(=O)OC)C(=O)OC)ccc31)[C@H](c1ccc(O)cc1)N1[C@H](c3ccccc3)[C@H](c3ccccc3)OC(=O)[C@H]1[C@@H]2C(=O)N1CCc2cc(OC)c(OC)cc2C1	0.406 (inactive)	0.803	-2.15	-1.37 (inactive)	-0.0407 (inactive)	0.46 (inactive)
O=C1NC(=O)C2C1C=CC(C(O)c1ccc(F)cc1)N2Nc1ccc(Cl)cc1Cl (stereo not drawn)	-0.138 (inactive)	-0.258	-0.525	-5.48 (inactive)	-0.142 (inactive)	0.116 (inactive)
COC(=O)C(CC#Cc1ccc2c(c1)[C@]1(C(=O)N2)[C@H](C(=O)NC[C@H](O)c2ccccc2)[C@H]2C(=O)O[C@H](c3ccccc3)[C@H](c3ccccc3)N2[C@@H]1c1ccc(O)cc1)C(=O)OC	0.321 (inactive)	0.418	-1.05	-3.56 (inactive)	0.288 (inactive)	0.557 (inactive)
COCCOC(=O)N1C(=O)[C@@]2(c3cc(C#CCC(C(=O)OC)C(=O)OC)ccc31)[C@H](C(=O)N1CCc3cc(OC)c(OC)cc3C1)[C@H]1C(=O)O[C@H](c3ccccc3)[C@H](c3ccccc3)N1[C@@H]2c1ccccc1OCCO	0.629 (inactive)	0.733	-2.12	0.96 (inactive)	-0.182 (inactive)	-0.252 (inactive)
Cc1ccc(S[C@]2(C(=O)NCc3ccccc3)CC(=O)N(Cc3ccccc3Cl)[C@@H]2c2ccc(CO)cc2)cc1	1.65 (inactive)	0.825	-1.2	-2.65 (inactive)	0.172 (inactive)	0.622 (inactive)
COc1ccc(C(=O)Nc2ccc(CN3C(=O)[C@]4(O[C@H](CC(=O)N(CCO)Cc5ccccc5)[C@@H]([Si](C)(C)c5ccc(OC)cc5)[C@@H]4C)c4ccccc43)cc2)cc1	0.321 (inactive)	0.703	-2	-1.96 (inactive)	0.274 (inactive)	0.337 (inactive)
COC(=O)C1=CC(CCCO)=CC(c2ccc(CN3CCCC3)cc2)N(C)C=C1C(=O)OC (stereo not drawn)	0.736 (inactive)	0.873	0.34	-6.09 (inactive)	-0.118 (inactive)	-0.428 (inactive)
COC(=O)[C@H]1N=C(c2ccc(OCCCO)cc2)O[C@H]1c1ccccc1N=[N+]=[N-]	0.363 (inactive)	0.75	-2.1	-4.13 (inactive)	-0.0771 (inactive)	0.193 (inactive)

Compound	composite z-score [1]	composite z-score [2]	z-score [3]	z-score [4]	z-score [5]	z-score [6]
O=C1O[C@@H](c2ccccc2)[C@@H](c2ccccc2)N2[C@@H](c3ccc(OCCO)cc3)[C@]3(C(=O)Nc4ccc(C#CC5=CCCCC5)cc43)[C@@H](C(=O)Nc3nc4ccccc4s3)[C@H]12	-0.487 (inactive)	0.646	-1.38	-15.3 (active)	-0.176 (inactive)	-0.282 (inactive)
CCCCCN1CC=CC23O[C@@H]4/C=C\CCCOC(=O)C4[C@H]2C(=O)N(CCO)[C@@H]3C1=O (stereo partly drawn)	-0.0751 (inactive)	0.663	-1.31	-3.77 (inactive)	0.169 (inactive)	0.205 (inactive)
COc1ccc([Si](C)(C)[C@H]2[C@H](CC(=O)N(CCO)Cc3ccccc3)O[C@@]3(C(=O)N(Cc4ccc(N5C(=O)c6cccc7cccc5c67)cc4)c4ccccc43)[C@@H]2C)cc1	1.74 (inactive)	0.587	-2.11	-1.38 (inactive)	-0.664 (inactive)	-0.393 (inactive)
[N-]=[N+]=Nc1ccccc1C[C@@]1(C(=O)NCC(O)CO)N=C(c2ccc(OCCCO)cc2)O[C@@H]1c1ccccc1N=[N+]=[N-] (stereo partly drawn)	0.0609 (inactive)	0.0519	-2.15	-2.28 (inactive)	-0.0996 (inactive)	0.263 (inactive)
CN(C)CCCCCCNC(=O)[C@@H]1C[C@@H]2C(=O)N[C@@H](CCCC[N+](C)(C)C)C(=O)N2[C@@H]1c1cccc(OCCO)c1	0.877 (inactive)	-0.0938	-0.143	-1.8 (inactive)	0.559 (inactive)	0.952 (inactive)
CCOC(=O)C[C@H]1[C@H](OC(=O)c2ccccc2-c2ccccc2)[C@@H](NC(=O)CC(C)C)c2cc(OCCCO)ccc2N1C(=O)c1ccccc1	0.539 (inactive)	0.649	-0.966	-4.48 (inactive)	-0.439 (inactive)	-0.151 (inactive)
NCCCCCCNC(=O)[C@@H]1C[C@@H]2C(=O)NCC(=O)N2[C@@H]1c1cccc(OCCO)c1	0.592 (inactive)	0.354	0.418	-1.96 (inactive)	0.13 (inactive)	0.118 (inactive)
CN1C(=O)C2C(C1=O)C1C=C(CCCO)C2C(C2CC2)N1C (stereo not drawn)	0.58 (inactive)	0.591	0.119	-6.6 (inactive)	-0.0182 (inactive)	0.162 (inactive)
COc1cc(Cc2cc3c(c(CCc4ccccc4)n2)[Si](C(C)C)(C(C)C)O[C@H]3c2ccccc2)cc(OC)c1OC	0.41 (inactive)	0.202	0.578	-5.59 (inactive)	-0.167 (inactive)	-0.286 (inactive)
COc1cc2c(cc1OC)CN(C(=O)[C@@H]1[C@H]3C(=O)O[C@H](c4ccccc4)[C@H](c4ccccc4)N3[C@H](c3ccc(O)cc3)[C@@]13C(=O)Nc1ccc(C#CC4=CCCCC4)cc13)CC2	0.715 (inactive)	0.535	-0.75	2.74 (inactive)	0.0655 (inactive)	0.407 (inactive)
O=C1C2C=CC(C(O)C3CC=CCC3)N(Nc3ccc([N+](=O)[O-])cc3)C2C(=O)N1c1ccccc1 (stereo not drawn)	0.524 (inactive)	0.545	-0.627	-3.86 (inactive)	0.691 (inactive)	-0.101 (inactive)
CCCCC(=C=CC[C@H](O)c1cccc(OCCO)c1)C[C@H](O)c1cc(Cl)cc(Cl)c1O	0.878 (inactive)	0.592	-1.16	-4.28 (inactive)	-0.755 (inactive)	0.0773 (inactive)
CCOC(=O)C[C@H]1[C@H](OC(=O)Cc2ccc3c(c2)OCO3)[C@@H](NC(=O)CC(C)C)c2cc(OCCCO)ccc2N1C(=O)c1ccc2ccccc2n1	0.216 (inactive)	0.784	-2.04	-4.65 (inactive)	-0.0615 (inactive)	0.252 (inactive)
COC(=O)C1=CC(c2ccc(CO)cc2)=CC(C2CC2)N(Cc2cc3c(cc2Br)OCO3)C=C1C(=O)OC (stereo not drawn)	1.59 (inactive)	0.859	-2.29	-5.19 (inactive)	0.0404 (inactive)	-0.0211 (inactive)
CCc1cccc(NC(=O)O[C@H]2[C@H](OC(=O)Nc3ccccc3-c3ccccc3)[C@H](OC(=O)Nc3ccccc3-c3ccccc3)[C@@H](OC)O[C@@H]2CO)c1	0.187 (inactive)	0.591	-2.53	-1.39 (inactive)	-0.36 (inactive)	0.0172 (inactive)
COC(=O)C1(CC(C)C)C=C2C(=C(C)C(=O)C2C)CN1 (stereo not drawn)	-0.583 (inactive)	0.992	0.51	-4.02 (inactive)	0.886 (inactive)	0.911 (inactive)
